Compound activity (PubChem)
Rows were chosen to be rich in hits. Some 2.8% of all compounds tested hit in one or more screens of this group.
KKLEB cytotox – cytotoxicity in KKLEB CF airway cells, primary screen, cytotoxicity control for CF NF-kB inhibitor project, cell-based, uHTS, fluorescence assay plates | activity change (cytotoxicity), % at 5 µM | KKLEB CF airway cells viability, ATPlite luminescence, overnight; hits give low values; cells stimulated with P. aeruginosa culture filtrate | 360,000 tested, 0.36% active | AID 602141, 2011;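 active = corrected activity change at or below -50% at 5 µM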
HIF-2a block – HIF-2a reporter inhibitors, primary screen, luminescence, 786-0 RCC cells. inhibition, % at 18.8 µM. 360,000 tested, 0.72% active. 786-0 RCC cells HIF-2a reporter, luciferase luminescence, overnight. AID 624352, 2012;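 active = inhibition of the luminescence signal of 40% or more relative to plate controls, in a single-dose primary screen at 18.75 µM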
Peg3 promoter – Peg3 promoter-driven luciferase inhibitors, primary screen, cell-based, HeLa, luciferase luminescence. AID 588405, 2011. inhibition, % at 20 µM. HeLa PEG-Prom luciferase reporter, overnight. 360,000 tested, 1.7% active;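 active = inhibition of at least 50% at 20 µM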
Shn3 inh set2 – reduction of Shn3 3'UTR firefly luciferase signal, primary screen, Schnurri-3 inhibitor project, cell-based, Clone20 osteoblasts, set 2. Clone20 osteoblast Shn3 3'UTR firefly luciferase, 24 h. inhibition, % at 12.5 µM. 360,000 tested, 0.52% active;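 active = mean inhibition of at least 75% with every replicate also reaching 75%; inconclusive = mean inhibition at least 75% but some replicate below; inactive = mean inhibition below 75%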
CF NFkB inh – inhibitors of PAF-induced NF-kB signaling, primary screen, cell-based, GFP fluorescence, uHTS; KKLEB NF-kB-GFP reporter, GFP fluorescence overnight; inhibition, % at 5 µM; 360,000 tested, 0.86% active; AID 588850, 2011;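 active = at least 50% inhibition at 5 µM, scaled per plate between neutral and stimulator controls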;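 note: PAF is a Pseudomonas aeruginosa culture filtrate used as stimulus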
TRPM1 prom inh – inhibitors of MITF-dependent TRPM1 promoter reporter, primary screen, cell-based, SK-MEL-5, single point, luciferase. 330,000 tested, 0.83% active. SK-MEL-5 TRPM1 promoter luciferase, 24 h. inhibition, % at 12.5 µM. AID 488899, 2010;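 active = mean inhibition across replicates of 60% or more, whatever share of single replicates reaches that level; inconclusive = some that reach 60%, reason not given; inactive = mean inhibition across replicates below 60%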
Large screens that a line does not name were inactive.

Cc1ccc(C(=O)c2cc([N+](=O)[O-])ccc2N2CCOCC2)cc1	Peg3 promoter 52
O=C(CSc1ncnc2c1oc1ccccc12)Nc1nc2ccccc2s1	Peg3 promoter 56
CCOC(=O)c1nc(C)nc(Sc2n[nH]c(-c3cc(C(F)(F)F)cc(C(F)(F)F)c3)n2)c1C	none
CSc1ncc(Cl)c(C(=O)Nc2cccc(C)c2)n1	none
COc1cc2c(cc1NC(=O)c1cc(-c3ccncc3)nc3ccccc13)oc1ccccc12	none
O=[N+]([O-])c1ccc(O)c(/C=N/Nc2ccccn2)c1	KKLEB cytotox -65.1, CF NFkB inh 69.0, TRPM1 prom inh 64.7
COc1ccc(/C=N/Nc2ncnc(Cl)c2N)cc1OC	none
CN(CC(=O)Nc1cccc(S(=O)(=O)N2CCOCC2)c1)CC(=O)Nc1ccc(Cl)c(C(F)(F)F)c1	Shn3 inh set2 88
CCC(/C=C1\Sc2ccc(OC)cc2N1CC)=C\c1sc2ccc(OC)cc2[n+]1CCCS(=O)(=O)[O-]	none
CCOC(=O)c1sc(Nc2nc3c(OC)cccc3s2)cc1C	Peg3 promoter 77
CCOc1c(Cl)cc(/C=C/C(=O)N(CC)CC(=O)NCc2cccs2)cc1OC	none
COc1ccc(C(=O)NNC2CC(=O)N(Cc3ccc(Cl)cc3)C2=O)cc1OC (stereo not drawn)	none
CC(C)[C@H](NC(=O)c1cc2cc(Cl)ccc2n1C)C(=O)N[C@@H](C(=O)O)c1ccccc1	none
CN(C)CCCn1c(SCC(=O)Nc2nc(-c3cccc(Br)c3)cs2)nc2ccccc2c1=O	Peg3 promoter 104, TRPM1 prom inh 63
CCOc1ccc2nc(SCC(=O)NCc3ccc(S(N)(=O)=O)cc3)[nH]c2c1	none
O=C(COc1ccccc1C(=O)Nc1ccccc1)c1ccc(Br)cc1	none
O=C1C=CC(=O)N1c1ccc2c(c1)Cc1cc(F)ccc1-2	Peg3 promoter 97.4
Nc1nc(Nc2ccccc2)sc1C(=O)c1ccccc1	Peg3 promoter 91.1, CF NFkB inh 87.4
O=C(Nc1ccc(OC(F)F)cc1)Nc1cccc(C(F)(F)F)c1	KKLEB cytotox -52.3, CF NFkB inh 63.1
COc1cccc(CNC(=O)c2cc3c(c(-c4cccc(-c5cccc(C#N)c5)c4)n2)[C@H](CCO)N(S(=O)C(C)(C)C)C3)c1 (stereo partly drawn)	none (no result: TRPM1 prom inh)
C=CC[n+]1ccc(/C=C2\C=Cc3cc(C)ccc3N2CC)c2ccccc21	TRPM1 prom inh 83.8
Cc1ccc(S(=O)(=O)c2ccc(Cl)cc2)cc1S(=O)(=O)N(C)CC(=O)O	none
COC1=C(N)C(=O)c2nc(C)ccc2C1=O	CF NFkB inh 57, TRPM1 prom inh 113
CSc1nnc(-c2ccco2)n1-c1ccccc1	Shn3 inh set2 89
CCC(C)c1ccc(S(=O)(=O)N2CCN(C(=O)c3ccc(Cl)c(S(=O)(=O)N4CCOCC4)c3)CC2)cc1 (stereo not drawn)	Shn3 inh set2 90
Cc1cccc(NC(=O)CSc2nnc(-c3cc(C)[nH]n3)n2N)c1	none
C[C@]12c3[nH]c4cc(-c5ccco5)ccc4c3CCN1C(=O)[C@@H](CC(=O)NCc1ccco1)C[C@@H]2C(=O)N1CCCCC1	none
OC[C@@H]1CN(CCc2ccccc2)C[C@H](n2cnc3c(NCc4ccc(F)cc4)ncnc32)O1	none (no result: TRPM1 prom inh)
NC(=O)CC(NC(=O)c1ccc(Br)cc1)c1ccc(N2CCCCCC2)c([N+](=O)[O-])c1 (stereo not drawn)	Shn3 inh set2 89
CCOC(=O)C1=C(c2ccccc2)NC(SCC(=O)Nc2cccc(C)c2)=C(C#N)C1c1ccco1 (stereo not drawn)	Peg3 promoter 70
Cc1nc(C)c(C(=O)NCc2ccc(Cl)cc2)o1	none
COCCCNc1c2c3c(cccc3[nH]c1=O)C(=O)c1ccccc1-2	none
Clc1ccc(-c2cccs2)nn1	none
O=C(/C=C/c1ccc(Cl)cc1Cl)Nc1cccc(S(=O)(=O)NC2=NCCC2)c1	KKLEB cytotox -58
COc1ccc(/C=C2\SC(=NCc3ccccc3)NC2=O)cc1	none
CC[C@@H](NC(=O)[C@H](Cc1ccccc1)NC(=O)CC[C@H]1O[C@@H](n2ccc(=O)[nH]c2=O)[C@H](O)[C@@H]1O)c1ccccc1	none (no result: TRPM1 prom inh)
O=C(N/N=C/c1cccc(F)c1)c1c(O)c2ccccc2[nH]c1=O	KKLEB cytotox -63.6, CF NFkB inh 64.6
Cc1ccc(-c2csc(NC(=O)CSc3nnc4c(n3)[nH]c3ccccc34)n2)cc1	Peg3 promoter 56
CCC(=O)N(C1=C(NC)C(=O)c2ccccc2C1=O)C(C)C	none
CC1CCN(S(=O)(=O)c2ccc3c(c2)C(=NO)c2cc(S(=O)(=O)N4CCC(C)CC4)ccc2-3)CC1	Peg3 promoter 99.8, Shn3 inh set2 95.0, CF NFkB inh 82.8, TRPM1 prom inh 100.1
C=CCn1c(SCC(=O)Nc2ccccc2OC)nc2c([nH]c3ccccc32)c1=O	KKLEB cytotox -57, CF NFkB inh 55
CCOC(=O)c1c(S(=O)(=O)N2CCN(c3ccc(C(C)=O)cc3)CC2)c(C)n(C)c1C	none
COc1cc([N+](=O)[O-])ccc1-c1ccc(/C=C2\C(=O)ON=C2c2ccccc2)o1	Peg3 promoter 103, CF NFkB inh 87, TRPM1 prom inh 90
Cc1cccc(CN2C(=O)[C@@H]3Cc4c([nH]c5ccccc45)C(C)(C)N3C2=O)c1	none
O=C(NCCc1ccccc1)C(=O)NCC1CCCN1S(=O)(=O)c1ccccc1 (stereo not drawn)	none
CN(Cc1ccccc1)CC(O)COc1ccc(CNCCc2cccnc2)cc1 (stereo not drawn)	none
CCC(/C=C1\Sc2ccc(OC)cc2N1CCO)=C\c1sc2ccc(OC)cc2[n+]1CCO	TRPM1 prom inh 96.1
COc1ccc(Cc2nnc(N/N=C/c3ccc(O)cc3)[nH]c2=O)cc1OC	Peg3 promoter 59, Shn3 inh set2 88
O=C(Nc1ccc(OC(F)(F)F)cc1)Nc1cccnc1	none
CCOC(=O)N/N=C\c1ccc([N+](=O)[O-])o1	none
COC(=O)c1ccc2nc(-c3ccco3)c(Cc3cccc(Cl)c3)n2c1	none (no result: KKLEB cytotox, Peg3 promoter, Shn3 inh set2, CF NFkB inh, TRPM1 prom inh)
CCN(CC)CCCNC1=C(Cl)C(=O)c2ccccc2C1=O	HIF-2a block 84, CF NFkB inh 65, TRPM1 prom inh 110
COc1ccc(NC(=O)c2ccc(-c3ccc(-c4noc(C)n4)cc3C)cc2)cc1N1CCN(C)CC1	Peg3 promoter 64, TRPM1 prom inh inconclusive
Cc1cccc(NC(=O)Cn2cc(C(=O)C3CC3)c3ccccc32)c1C	Shn3 inh set2 87
CCCCSCc1nc2nc(Cl)c(Cl)nc2[nH]1	none (no result: TRPM1 prom inh)
COCc1cc(C)nc(OCC(=O)N/N=C/c2ccc(-c3cc([N+](=O)[O-])ccc3Cl)o2)c1C#N	Peg3 promoter 54.2
NC(=O)CC(NC(=O)Cc1ccc(Br)cc1)c1ccc(N2CCC(Cc3ccccc3)CC2)c([N+](=O)[O-])c1 (stereo not drawn)	Peg3 promoter 51
CC(C)C(N)c1csc(NC(=O)Nc2cccc(C(F)(F)F)c2)n1 (stereo not drawn)	Peg3 promoter 97 (no result: TRPM1 prom inh)
C=CCn1c(=O)/c(=C2/SC(C)=C(C)N2CC)s/c1=C1/C(=O)N(CC)C(=S)N1c1ccccc1	none
